Experimental data reported in PubChem BioAssay.

Target: Alpha-bungarotoxin (Bungarus multicinctus) (UniProt P60615)
Assay: compounds binding labelled alpha-BTX control protein – biochemical, small-molecule microarray, Alexa647 label, 635/667 nm fluorescence, artefact control for SMM control protein annotation, profiling panel (AID 1117)
Settings: alpha-BTX-A647 binding fluorescence, higher = more signal

Alpha-bungarotoxin (Bungarus multicinctus), sequence (P60615 whole entry, looked up): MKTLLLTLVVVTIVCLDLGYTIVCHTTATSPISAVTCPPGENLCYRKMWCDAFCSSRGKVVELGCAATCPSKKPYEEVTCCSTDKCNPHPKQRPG

Point of comparison: [N-]=[N+]=NCc1ccccc1[C@H]1OC(c2ccc(OCCCO)cc2)=N[C@@]1(Cc1ccccc1)C(N)=O, composite z-score 2.54. Against it:
- COC(=O)[C@H]1N=C(c2ccc(OCCCO)cc2)O[C@H]1c1ccccc1CN=[N+]=[N-] — lower, 0.534
- C[N+](C)(C)CCCCNC(=O)[C@H]1C[C@H]2C(=O)NCC(=O)N2[C@H]1c1ccc(O)cc1 — lower, 0.832
- CN(C)CCCCCCNC(=O)[C@@H]1C[C@@H]2C(=O)NCC(=O)N2[C@@H]1c1ccc(O)cc1 — lower, 1.83
- COc1ccc(C#Cc2ccc3c(c2)[C@]2(C(=O)N3)[C@H](c3ccc(OCCO)cc3)N3[C@H](c4ccccc4)[C@H](c4ccccc4)OC(=O)[C@H]3[C@@H]2C(=O)N2CCN(c3ncccn3)CC2)cc1 — lower, 0.235
- C#CCOC(=O)N[C@H](C=CCCCC)c1ccccc1 — lower, -0.194
- COc1cccc(C[C@H]2C[C@@H](CO[Si](C(C)C)(C(C)C)C(C)C)N3C(=O)[C@]4(C(C)=O)O[C@]23[C@H]2C(=O)N(C)C(=O)[C@H]24)c1 — lower, 0.866
- C=C(COC)/C(=C/C[C@@H](OC(=O)c1ccncc1)c1cccc(OCCO)c1)c1cc(C(=O)OC)ccc1OC — lower, 0.243
- C[N+](C)(C)CCCC[C@@H]1NC(=O)[C@@H]2C[C@H](C(=O)NCCCCCNC(=O)CS)[C@H](c3cccc(OCCO)c3)N2C1=O — lower, 0.568
- CCCCCCCCCCC(O)C1C=CC2C(=O)NC(=O)C2N1Nc1ccccn1 (stereo unspecified) — lower, 0.217
- CCOC(=O)C[C@H]1[C@H](OC(=O)c2ccc(C(=O)c3ccccc3)cc2)[C@@H](NC(=O)C2CCCCC2)c2cc(OCCCO)ccc2N1C(=O)Cc1ccc(OC)cc1 — lower, 0.237
- COc1ccc([Si](C)(C)[C@@H]2[C@@H](CCO)O[C@]3(C(=O)N(Cc4ccc(N5C(=O)c6ccccc6Oc6ccccc65)cc4)c4ccccc43)[C@H]2C)cc1 — lower, 0.0794
- O=C1O[C@@H](c2ccccc2)[C@@H](c2ccccc2)N2[C@@H](c3ccc(O)cc3)[C@]3(C(=O)Nc4ccc(C#CC5(O)CCCCCC5)cc43)[C@@H](C(=O)N3CCN(c4ncccn4)CC3)[C@H]12 — lower, 1.21
- COCCCNC(=O)[C@@]1(C)c2ccccc2C(=O)N(c2ccc(C)cn2)[C@H]1c1ccc(CO)cc1 — lower, -1.65
- COc1ccc([Si](C)(C)[C@H]2[C@H](CCO)O[C@@]3(C(=O)N(Cc4cccc(N5CCOC5=O)c4)c4ccccc43)[C@@H]2C)cc1 — lower, 0.355
- O=C(N1CCOCC1)[C@@]1(CCS(=O)(=O)c2ccccc2)COC(c2ccc(OCCCO)cc2)=N1 — lower, -0.422
- COCCOC(=O)N1C(=O)[C@@]2(c3cc(C#Cc4ccc(OC)cc4)ccc31)[C@H](C(N)=O)[C@H]1C(=O)O[C@H](c3ccccc3)[C@H](c3ccccc3)N1[C@@H]2c1ccc(OCCO)cc1 — lower, 1.5
- C=C[C@H](C)[C@H](OC(=O)Nc1ccc(SC)cc1)c1ccc(O)c2ccccc12 — lower, -0.385
- C=C(CCCC)/C(=C/C[C@H](OC(=O)c1ccncc1)c1ccc(CO)o1)c1cc(C(=O)OC)ccc1OC — lower, 1.28
- CN1C(=O)C2C=CC(C(O)c3cccc4ccccc34)N(NC(=O)OC(C)(C)C)C2C1=O (stereo unspecified) — lower, 1.19
- COc1cc2c(cc1OC)CN(C(=O)[C@@H]1[C@H]3C(=O)O[C@H](c4ccccc4)[C@H](c4ccccc4)N3[C@H](c3ccc(OCCO)cc3)[C@@]13C(=O)Nc1ccc(C#CCCO)cc13)CC2 — lower, 1.36
- NCCCCCCNC(=O)[C@H]1C[C@H]2C(=O)N3CCC[C@H]3C(=O)N2[C@H]1c1ccc(O)cc1 — lower, 1.05
- C[C@H]1NC(=O)C([C@@H](C)OCc2ccccc2)NC(=O)[C@@]23C(=O)N[C@@H](Cc4ccccc4)C2[C@H](C)[C@@]2(C)O[C@H]2C3/C=C/CC/C=C/CNC1=O (stereo partly specified) — lower, 0.421
- O=C1O[C@@H](c2ccccc2)[C@@H](c2ccccc2)N2[C@@H](c3ccc(O)cc3)[C@]3(C(=O)Nc4ccc(C#CC5=CCCCC5)cc43)[C@@H](C(=O)Nc3nc4ccccc4s3)[C@H]12 — lower, 1.87
- CC(C)(C)N1CC=CC23O[C@@H]4C=CCCOC(=O)C4[C@H]2C(=O)N(CCCO)[C@@H]3C1=O (stereo partly specified) — lower, -1.39
- CN(C)CCCCNC(=O)[C@H]1C[C@H]2C(=O)N[C@@H](CCCC[N+](C)(C)C)C(=O)N2[C@H]1c1cccc(OCCO)c1 — lower, 0.112
- CCCCC(CC)C(O)C1C=CC2C(=O)NC(=O)C2N1Nc1ccccn1 (stereo unspecified) — lower, 1.36
- C[N+](C)(C)CCCCCCNC(=O)[C@@H]1C[C@@H]2C(=O)NCC(=O)N2[C@@H]1c1cccc(OCCO)c1 — lower, 1.96
- CCCCC=C[C@@H](NC(=O)CCc1ccccc1)c1ccccc1 — lower, 1.19
- C[N+](C)(C)CCCCCCNC(=O)[C@H]1C[C@H]2C(=O)N3CCC[C@H]3C(=O)N2[C@H]1c1cccc(OCCO)c1 — lower, 0.0895
- COc1cccc(C)c1NC(=O)O[C@H]1[C@H](OC(=O)Nc2ccccc2)[C@H](OC(=O)Nc2ccccc2)[C@@H](OC)O[C@@H]1CO — lower, 1.3
- CC(C)NC(=O)[C@@]1(Cc2ccccc2I)c2ccccc2C(=O)N(Cc2ccccc2C(F)(F)F)[C@H]1c1ccc(CO)cc1 — lower, 0.565
- COCCCNC(=O)[C@@]1(Cc2ccccc2CN=[N+]=[N-])N=C(c2ccc(OCCCO)cc2)O[C@H]1c1ccccc1N=[N+]=[N-] — lower, 1.48
- C=C(C)[C@@H]1CC=C(C(O)C2C=CC3C(=O)N(C4CCCCC4)C(=O)C3N2Nc2ccc(OC)cc2)CC1 (stereo partly specified) — lower, 1.3
- C=CCC(OC(C)=O)[C@@H]1[C@@H](N(Cc2ccc(-c3ccccc3)cc2)C(=O)Cc2ccc(OC)cc2)c2cc(OCCCO)ccc2N1C(=O)c1ccc(-c2ccccc2)cc1 (stereo partly specified) — lower, 0.544
- CC(C)=CCCC(C)=CC(O)C1C=CC2C(=O)N(c3ccccc3)C(=O)C2N1Nc1ccc([N+](=O)[O-])cc1 (stereo unspecified) — lower, 0.972
